Most compounds without a hit are left out; they make up all but 19% or so of the library.
Lassa entry inh – inhibitors of Lassa virus binding or cell entry. Lassa virus pseudotype entry inhibition, cell reporter. Potency, µM (titrated, usually from 37.9 µM), for inactives: top-dose activity change, negative = inhibition, usual class: inhibitors. actives 1.2% (n = 300,000); calls by dose curve; tested in HEK293 cells; also: potency is read from the fitted curve at half-maximal effect; % is scaled to controls: 0 for no effect and ±100 for the full control effect; nearly all actives have a fitted effect of over 50% in size
Pf growth 96h – inhibits malaria parasite growth, 96 h; Potency, µM (titrated, usually from 28.7 µM), for the others: at the highest dose activity change, negative = inhibition, most hits filed as inhibitors; actives 6.9% (n = 320,000); AID 504834; P. falciparum luciferase reporter growth, 96 h; also: potency is read from the fitted curve at half-maximal effect; % is scaled to controls: 0 for no effect and ±100 for the full control effect
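Delayed-death screen, second-generation endpoint: infected erythrocytes, 2% hematocrit, 0.05% parasitemia final; 96 hours at 37 C, 5% CO2; luciferase detection reagent; luminescence decrease equals reduced growth.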
Shiga toxin inh – Shiga toxin inhibition | Vero cells, Shiga toxin protein synthesis inhibition reporter | inhibition, % at 38.7 µM | actives 9.2% (n = 290,000); in the data active = inhibition mostly above about 28%, no sharp cut-off; inactive = mostly below about 43%; also: 0% is about no effect
Pf growth 48h – P. falciparum growth inhibition at 48 hours (one generation) | P. falciparum luciferase growth in erythrocytes, 48 h | Potency, µM (highest dose often 28.7 µM), for inactives: at the top dose activity change, negative = inhibition, most hits filed as inhibitors | actives 5.9% (n = 310,000) | AID 504832; also: potency is read from the fitted curve at half-maximal effect; % is scaled to controls: 0 for no effect and ±100 for the full control effect
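A one-generation exposure of luciferase-tagged malaria parasites in RPMI 1640/Albumax erythrocyte culture, 37 C and 5% CO2. Inhibition is inferred from decreased luminescence after adding detection reagent.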
Marburg entry inh – blocks Marburg virus binding to or entry into cells | actives 1.8% (n = 300,000) | Marburg virus pseudotyped entry inhibition, cell reporter | Potency, µM (doses to about 37.8 µM), for the others: top-dose activity change, negative = inhibition, actives largely listed as inhibitors; calls by dose curve; tested in HEK293 cells; also: potency is read from the fitted curve at half-maximal effect; % is scaled to controls: 0 for no effect and ±100 for the full control effect
Cycloheximide cs – affects cycloheximide protein synthesis inhibition readout, counter-screen | cell reporter, cycloheximide protein synthesis inhibition counterscreen | max response, % | actives 12% (n = 300,000); in the data active = max response mostly above about 13%, no sharp cut-off; inactive = mostly below about 14%; also: read at 38.3 µM for the half of the compounds with a filed dose; 0% is about no effect
Numbers without * were called inactive; ? = inconclusive; . = no result given; ! = repeats disagree; [ ] = remark or other dose. Unless noted, calls follow the shape of the dose curve; as a rule, active = well fitted inhibition curve with a large enough effect; inconclusive = small, poorly fitted or top-dose-only effect, or another doubt; inactive = no such curve, though single readings can be large or run the other way.

SMILES	Lassa entry inh	Pf growth 96h	Shiga toxin inh	Pf growth 48h	Marburg entry inh	Cycloheximide cs
COc1ccc(-n2nc(C(=O)c3cccs3)cc(-c3nc4ccccc4[nH]3)c2=N)cc1	3.5%	?	-3.0	3.29µM*	0.9%	1.1
Cc1nc(NC(=O)c2ccccc2[N+](=O)[O-])sc1C(=O)N(C)C	8.6%	74.1%	8.5	39.5%	-1.2%	2.0
COc1ccccc1C(=O)Nc1ccc(Cc2ccncc2)cc1	-1.9%	4.4%	-3.2	-12.0%	-31.7%	12.9*
COC(=O)c1cc(-c2c[nH]c3ccccc23)n[nH]1	-3.7%	-10.0%	16.5	8.9%	-16.8%	10.3*
Cc1cc([N+](=O)[O-])nn1Cc1ccc(C(=O)N/N=C/c2ccc(O)cc2O)cc1	3.55µM*	-89.3%	-1.8	?	7.31µM*	-4.9
CCOC(=O)c1cnc2ccc(C)cc2c1OCc1cc(F)cc(F)c1	?	?	17.7	.	-14.0%[46.1 µM]	-3.9
Cc1cc(C(=O)CSc2nnc3c(Cl)cc(Cl)cn23)c(C)n1C	3.9%	-13.6%	-4.3	?	-6.0%	-1.0
CN(C(=O)CN1C(=O)S/C(=C\c2ccc(Cl)cc2)C1=O)C1CCS(=O)(=O)C1 (stereo unspecified)	.	-10.8%	-6.4	-12.0%	.	1.8
CN(C(=O)CN1C(=O)S/C(=C\c2ccccc2)C1=O)C1CCS(=O)(=O)C1 (stereo unspecified)	.	13.1µM*	2.5	-6.9%	.	-1.2
CC(C)(CNC(=O)c1ccc(S(=O)(=O)Nc2ccccc2F)cc1)N1CCOCC1	-27.3%	16.1%	.	-13.4%	-27.4%	.
CCCN(CCC)[C@H]1CCc2c(F)ccc(O)c2C1	17.3%	.	.	.	11.2µM*	.
Cc1ccc(C(=O)NC2CCN(S(=O)(=O)c3ccccc3F)CC2)cc1	?	13.1µM*	.	-5.6%	27.6%	-3.6
O=C(CN1CCCCC1)Nc1cccc(Br)c1	0.0%	?	20.4	17.2%	4.9%	14.6*
CCCCCC(=O)O[C@]1(C(C)=O)CC[C@H]2[C@@H]3CCC4=CC(=O)CC[C@]4(C)[C@H]3CC[C@@]21C	-18.2%	0.828µM*	14.3	1.04µM*	10.3µM*	-2.5
COc1c(F)c(F)c(C(=O)O)c(Nc2cc(C)cc(C)c2)c1F	16.2%	?	27.0	30.8%	21.7%[46.1 µM]	-4.7
O=C(Nc1cccnc1)c1ccc(COc2ccccc2Br)cc1	.	-3.2%	31.9	?	2.3%	24.3*
CC(C)c1nnc(NC(=O)CCC(=O)NC2CCCCCCC2)s1	2.7%	19.6%	33.6	30.1%	15.5%	1.0
COc1ccc(Cl)cc1C(=O)NCCS(=O)(=O)N1CCN(c2ccccc2OC)CC1	-13.4%[46.1 µM]	.	.	.	.	.
CC(=O)c1ccc(OC(=O)c2nc(-c3ccccc3)oc2C)cc1	-0.4%	45.7%	-1.3	37.1%	-2.7%[46.1 µM]	4.5
O=C(COC(=O)c1ccccn1)NC12CC3CC(CC(C3)C1)C2	17.1%	.	-3.5	4.9%	20.6%	-1.5
N/C(=N\OC(=O)CCC1CCCC1)c1ccc([N+](=O)[O-])cc1	1.0%	?	26.4	45.0%[5.75 µM]	?	18.9*
O=c1cc[nH]c2c(Cl)cccc12	.	0.0%	40.7*	162.1%	.	20.7*
COc1ccc(C(=O)N2CCN(c3ccc(NC(=O)c4cccnc4)cc3)CC2)cc1	9.0%	-16.2%	12.9	-8.7%	-3.2%	-3.1
CCC(=O)N(Cc1cccs1)C1CCOC(C)(C)C1 (stereo unspecified)	3.3%	26.3%	-4.9	?	-15.7%[46.1 µM]	-3.0
O=[N+]([O-])c1cccc(N=Nc2ccc(O)cc2O)c1	?	.	.	.	2.82µM*	.
SMILES	Lassa entry inh	Pf growth 96h	Shiga toxin inh	Pf growth 48h	Marburg entry inh	Cycloheximide cs
O=C(NC(=S)Nc1ncccn1)c1ccc(Cl)cc1Cl	19.2%	?	127.2*	92.2%	27.1%[46.1 µM]	30.2*
COc1ccc(N2C(=O)/C(=C\c3ccco3)N=C2SCC(=O)N(C(C)C)C(C)C)cc1Cl	0.3%	?	1.8	10.4µM*	3.6%	10.1
Cc1ncoc1C(=O)NC1CC(C)(C)Cc2c1cnn2-c1ccccc1 (stereo unspecified)	?	?	10.9	-18.5%	-2.8%	11.6
Cc1ccc(NC(=O)CN2C(=O)c3ccccc3S2(=O)=O)cc1C	?	-5.7%	10.9	15.8%	?	11.5*
CCOC(=O)c1[nH]c(C)c(C(=O)C(C)C)c1C	?	67.7%	17.1	.	3.0%	16.9*
O=C(CCC1CCCC1)NCc1ccccn1	13.5%	-9.0%	23.6	?	1.7%	13.1
CCOC(=O)c1[nH]c2ccc(OC)cc2c1NC(=O)C(C)N1CCSCC1 (stereo unspecified)	.	-7.0%	-1.4	?	2.4%	-0.9
Cc1ccc(-n2nc(C)c3c(C(=O)Nc4ccc(C)cc4Cl)cc(C)nc32)cc1	1.1%[46.1 µM]	.	.	.	.	.
CC(C)c1ccc(O)c(N)c1	-10.7%	2.94µM*	67.0*	?	24.9%	29.6*
O=C(OC1C[C@@H]2CC3C[C@H](C1)N2CC3=O)c1c[nH]c2ccccc12 (stereo partly specified)	.	13.5µM*	.	13.5µM*	.	.
C#CCOCCOCCOCCNc1nc(N2CCN(C(=O)[C@H]([C@@H](C)CC)n3cc([C@@H](N)CC(C)C)nn3)CC2)nc(N2CCN(C(=O)[C@H](Cc3cc4ccccc4[nH]3)n3cc([C@@H](N)CC(C)C)nn3)CC2)n1	.	3.29µM*	14.0	10.4µM*	.	-0.8
FC(F)(F)COc1cc(-c2nnc(SCc3ccccc3)n2Cc2ccco2)cc(OCC(F)(F)F)n1	.	11.7µM*	15.2	6.57µM*	.	2.4
COc1ccc(CCNC(=O)CSc2nccc(=O)[nH]2)cc1OC	-4.0%	102.2%	-17.2	16.4%	0.5%[46.1 µM]	-1.0
C=CCNC(=O)C1CCCN(S(=O)(=O)c2ccc(-n3cnnn3)cc2)C1 (stereo unspecified)	13.1%[46.1 µM]	12.2%	3.7	-8.6%	2.2%[46.1 µM]	-2.2
O=[N+]([O-])c1cccc(CN2CC=C(c3ccc(F)cc3)CC2)c1	.	10.4µM*	-3.6	-5.9%	.	1.4
COc1ccc(CNCc2cc3c(C(C)(C)C)nn(-c4ccccc4)c3[nH]c2=O)cc1	-23.9%	.	35.2	0.828µM*	?	4.5
CN(C)c1ccc(N2C(=O)CC(c3ccccc3)CC2=O)cc1	?	39.1%	30.0	40.9%	14.9%	11.7
O=S(=O)(c1cccc(-c2csc(-c3cccnc3)n2)c1)N1CCCCC1	-26.2%	54.6%	-2.7	9.28µM*	-13.8%	4.1
CC(C)(C)NCc1cc(Cl)ccc1OCc1cccs1	-23.2%	9.28µM*	-3.2	?	?	-4.3
COC(=O)[C@@]12CCCN1[C@H](c1ccc(-c3cccc(Cl)c3)cc1)[C@H]1C(=O)N(C)C(=O)[C@H]12	.	13.1µM*	.	6.57µM*	.	.
COC(=O)C(Cc1cnc(Cl)s1)(C(=O)OC)c1ccc([N+](=O)[O-])cc1	-12.3%	?	-44.6	.	-23.3%[46.1 µM]	-4.7
CCC(=O)Nc1cccc(NC(=S)NC(=O)c2ccc(Cl)cc2)c1	24.0%	?	24.0	114.6%	2.3%	22.0*
Cc1ccc(NC2=C(c3ccc(C(F)(F)F)cc3)C(=O)c3ccccc32)cc1C	22.1%[46.1 µM]	.	.	.	?	.
CC(=O)c1coc2c1cc(O)c1ccccc12	9.1%	?	36.4	.	?	12.7

Assay outcomes: PubChem, National Center for Advancing Translational Sciences (NCATS)
